{
  "source": "paper PMC7862700",
  "about": "“An all-to-all approach to the identification of sequence-specific readers for epigenetic DNA modifications on cytosine”",
  "assay_in_all_cases": "DAPPL (digital affinity profiling via proximity ligation, sequencing); 10 mM Tris-HCl pH 7.5, 50 mM NaCl, 1 mM DTT, 4% glycerol, room temperature, 30 min; GST-TFs on glutathione beads, 16-mer random dsDNA library, 0.1% formaldehyde crosslink after washing; high values mean tight binding",
  "key": {"[1]": {"biological_target": "T1, FEV (Homo sapiens, UniProt Q99581 1-238)", "T1 sequence": "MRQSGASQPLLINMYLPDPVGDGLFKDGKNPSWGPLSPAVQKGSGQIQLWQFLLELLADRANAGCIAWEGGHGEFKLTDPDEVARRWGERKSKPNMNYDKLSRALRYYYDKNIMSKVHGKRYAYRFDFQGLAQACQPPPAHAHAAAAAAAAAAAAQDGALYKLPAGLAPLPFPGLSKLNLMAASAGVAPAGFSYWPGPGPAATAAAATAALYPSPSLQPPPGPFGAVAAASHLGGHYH", "conditions": "protein: recombinant; tags: N-terminal GST; dsDNA, one strand shown", "outline": "(§1)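 Binding signal is each hexamer's read frequency for a factor divided by its frequency in the tag-only sample. The factors were GST-fused human transcription factors from yeast, captured on glutathione beads, DNA-barcoded and pooled with that sample. Pools were incubated with 200 nmole of a random double-stranded 16-mer DNA library in Tris/NaCl/DTT/glycerol buffer at room temperature for 30 min, then washed, crosslinked with 0.1% formaldehyde, proximity-ligated with BsaI/T4 ligase (1 h, 37 °C), PCR-amplified and sequenced on an Illumina NextSeq500.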"}, "[2]": {"biological_target": "ETV5 (Homo sapiens, UniProt P41161 1-510)", "sequence (P41161 whole entry)": "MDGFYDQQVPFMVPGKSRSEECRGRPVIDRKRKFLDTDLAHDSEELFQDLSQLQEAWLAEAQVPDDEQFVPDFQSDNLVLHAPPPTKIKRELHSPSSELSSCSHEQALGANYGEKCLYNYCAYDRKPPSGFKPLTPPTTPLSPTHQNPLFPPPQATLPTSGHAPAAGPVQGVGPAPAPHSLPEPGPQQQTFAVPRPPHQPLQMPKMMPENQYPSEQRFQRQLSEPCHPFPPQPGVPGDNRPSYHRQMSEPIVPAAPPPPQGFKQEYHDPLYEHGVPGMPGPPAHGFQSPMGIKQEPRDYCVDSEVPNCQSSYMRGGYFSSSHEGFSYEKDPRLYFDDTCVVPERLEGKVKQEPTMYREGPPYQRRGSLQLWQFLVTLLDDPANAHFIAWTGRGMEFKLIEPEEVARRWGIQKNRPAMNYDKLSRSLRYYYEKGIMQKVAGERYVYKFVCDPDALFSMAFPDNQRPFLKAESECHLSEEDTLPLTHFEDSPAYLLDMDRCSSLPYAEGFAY", "conditions": "protein: recombinant; tags: N-terminal GST; dsDNA, one strand shown", "outline": "as §1"}, "[3]": {"biological_target": "HSF1 (Homo sapiens, UniProt Q00613 1-529)", "sequence (Q00613 whole entry)": "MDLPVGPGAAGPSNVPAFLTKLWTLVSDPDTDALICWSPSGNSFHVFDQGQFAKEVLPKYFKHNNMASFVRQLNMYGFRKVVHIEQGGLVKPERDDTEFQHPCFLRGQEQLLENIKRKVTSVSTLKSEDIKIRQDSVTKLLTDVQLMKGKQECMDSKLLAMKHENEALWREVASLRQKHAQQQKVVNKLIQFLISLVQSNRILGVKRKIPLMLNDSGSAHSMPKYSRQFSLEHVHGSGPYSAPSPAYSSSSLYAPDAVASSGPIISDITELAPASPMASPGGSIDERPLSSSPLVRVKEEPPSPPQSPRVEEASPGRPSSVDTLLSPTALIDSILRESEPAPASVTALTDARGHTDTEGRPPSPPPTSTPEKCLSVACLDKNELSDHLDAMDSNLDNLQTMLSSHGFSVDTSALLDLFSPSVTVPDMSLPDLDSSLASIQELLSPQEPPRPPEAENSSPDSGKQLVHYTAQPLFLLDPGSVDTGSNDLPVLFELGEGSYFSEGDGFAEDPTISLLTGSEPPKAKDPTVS", "conditions": "protein: recombinant; tags: N-terminal GST; chain copies: 3; dsDNA, one strand shown", "outline": "as §1"}, "[4]": {"biological_target": "T2, SPIC (Homo sapiens, UniProt Q8N5J4 1-248)", "T2 sequence": "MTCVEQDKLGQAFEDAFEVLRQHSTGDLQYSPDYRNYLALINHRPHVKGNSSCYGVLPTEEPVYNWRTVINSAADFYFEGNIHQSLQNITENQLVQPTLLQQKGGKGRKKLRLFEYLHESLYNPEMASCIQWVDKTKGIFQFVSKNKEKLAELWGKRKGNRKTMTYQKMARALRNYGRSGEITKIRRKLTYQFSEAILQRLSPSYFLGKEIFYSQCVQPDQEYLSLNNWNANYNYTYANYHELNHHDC", "conditions": "protein: recombinant; tags: N-terminal GST; dsDNA, one strand shown", "outline": "as §1"}, "[5]": {"biological_target": "ELF4 (Homo sapiens, UniProt Q99607 1-663)", "sequence (Q99607 whole entry)": "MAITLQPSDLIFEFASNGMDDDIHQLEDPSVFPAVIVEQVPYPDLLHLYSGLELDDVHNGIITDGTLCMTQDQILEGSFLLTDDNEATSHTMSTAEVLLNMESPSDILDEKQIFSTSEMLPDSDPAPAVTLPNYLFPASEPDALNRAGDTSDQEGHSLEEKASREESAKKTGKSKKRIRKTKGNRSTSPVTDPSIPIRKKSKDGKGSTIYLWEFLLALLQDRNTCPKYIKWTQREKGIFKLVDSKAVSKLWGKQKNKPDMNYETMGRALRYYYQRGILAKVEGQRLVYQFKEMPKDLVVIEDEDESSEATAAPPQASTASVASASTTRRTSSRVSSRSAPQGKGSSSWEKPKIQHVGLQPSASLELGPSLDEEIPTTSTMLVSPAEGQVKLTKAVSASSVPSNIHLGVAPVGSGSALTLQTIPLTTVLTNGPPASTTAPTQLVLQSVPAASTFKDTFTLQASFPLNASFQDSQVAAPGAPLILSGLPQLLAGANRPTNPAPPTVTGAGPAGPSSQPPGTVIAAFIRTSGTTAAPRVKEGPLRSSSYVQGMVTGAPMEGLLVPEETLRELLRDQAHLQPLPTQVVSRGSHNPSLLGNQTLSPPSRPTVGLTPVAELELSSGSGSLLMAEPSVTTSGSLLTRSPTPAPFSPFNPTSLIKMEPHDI", "conditions": "protein: recombinant; tags: N-terminal GST; dsDNA, one strand shown", "outline": "as §1"}, "[6]": {"biological_target": "T3, ELK4 (Homo sapiens, UniProt P28324-2 1-405)", "T3 sequence": "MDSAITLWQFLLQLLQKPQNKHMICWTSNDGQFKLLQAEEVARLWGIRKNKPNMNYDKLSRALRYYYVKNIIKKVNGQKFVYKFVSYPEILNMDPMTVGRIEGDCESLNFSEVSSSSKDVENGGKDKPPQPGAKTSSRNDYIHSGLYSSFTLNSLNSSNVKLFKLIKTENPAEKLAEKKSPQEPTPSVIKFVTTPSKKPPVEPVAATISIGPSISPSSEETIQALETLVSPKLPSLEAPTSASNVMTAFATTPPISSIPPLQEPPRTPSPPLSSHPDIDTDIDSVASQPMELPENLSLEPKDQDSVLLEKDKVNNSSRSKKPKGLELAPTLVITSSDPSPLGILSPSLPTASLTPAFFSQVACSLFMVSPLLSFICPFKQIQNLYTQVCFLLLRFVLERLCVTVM", "conditions": "protein: recombinant; tags: N-terminal GST; dsDNA, one strand shown", "outline": "as §1"}, "[7]": {"biological_target": "T4, ETV2 (Homo sapiens, UniProt O00321 1-342)", "T4 sequence": "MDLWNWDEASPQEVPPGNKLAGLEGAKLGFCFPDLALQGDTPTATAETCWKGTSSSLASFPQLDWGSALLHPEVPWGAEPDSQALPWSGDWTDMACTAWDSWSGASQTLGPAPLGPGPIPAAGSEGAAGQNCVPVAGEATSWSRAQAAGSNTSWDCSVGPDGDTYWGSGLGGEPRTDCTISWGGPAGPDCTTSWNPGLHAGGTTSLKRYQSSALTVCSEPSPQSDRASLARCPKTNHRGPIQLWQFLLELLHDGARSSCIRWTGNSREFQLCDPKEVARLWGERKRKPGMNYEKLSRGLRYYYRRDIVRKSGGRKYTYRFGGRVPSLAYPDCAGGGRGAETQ", "conditions": "protein: recombinant; tags: N-terminal GST; dsDNA, one strand shown", "outline": "as §1"}, "[8]": {"biological_target": "T5, ELF3 (Homo sapiens, UniProt P78545 1-371)", "T5 sequence": "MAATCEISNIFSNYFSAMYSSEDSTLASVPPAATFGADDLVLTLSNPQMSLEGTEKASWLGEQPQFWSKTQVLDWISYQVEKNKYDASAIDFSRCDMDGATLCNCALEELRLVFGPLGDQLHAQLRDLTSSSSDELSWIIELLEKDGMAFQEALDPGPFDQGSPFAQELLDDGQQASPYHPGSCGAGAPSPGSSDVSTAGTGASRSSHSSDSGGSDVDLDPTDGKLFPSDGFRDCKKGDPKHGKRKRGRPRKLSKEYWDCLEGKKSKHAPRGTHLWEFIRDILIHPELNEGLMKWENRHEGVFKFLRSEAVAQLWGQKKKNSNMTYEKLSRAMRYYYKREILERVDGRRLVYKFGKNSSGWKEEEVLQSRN", "conditions": "protein: recombinant; tags: N-terminal GST; dsDNA, one strand shown", "outline": "as §1"}, "[9]": {"biological_target": "CRX (Homo sapiens, UniProt O43186 1-299)", "sequence (O43186 whole entry)": "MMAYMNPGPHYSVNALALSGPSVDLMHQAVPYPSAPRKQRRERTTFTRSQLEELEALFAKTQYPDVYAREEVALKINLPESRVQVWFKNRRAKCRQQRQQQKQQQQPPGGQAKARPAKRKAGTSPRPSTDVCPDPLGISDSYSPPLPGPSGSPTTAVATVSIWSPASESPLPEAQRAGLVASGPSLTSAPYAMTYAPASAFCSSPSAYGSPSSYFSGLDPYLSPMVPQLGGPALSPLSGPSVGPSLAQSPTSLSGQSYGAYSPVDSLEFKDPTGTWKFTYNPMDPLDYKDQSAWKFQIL", "conditions": "protein: recombinant; tags: N-terminal GST; dsDNA, one strand shown", "outline": "as §1"}},
  "data": [
    {"sequence": "TGCATT", "values": [
      {"measurement": "binding signal", "setting": "[1]", "value": "1.38 fold enrichment (6-mer frequency, TF over GST control)"},
      {"measurement": "binding signal", "setting": "[2]", "value": "1.3 fold enrichment (6-mer frequency, TF over GST control)"},
      {"measurement": "binding signal", "setting": "[3]", "value": "1.24 fold enrichment (6-mer frequency, TF over GST control)"},
      {"measurement": "binding signal", "setting": "[4]", "value": "1.44 fold enrichment (6-mer frequency, TF over GST control)"},
      {"measurement": "binding signal", "setting": "[5]", "value": "1.36 fold enrichment (6-mer frequency, TF over GST control)"},
      {"measurement": "binding signal", "setting": "[6]", "value": "1.38 fold enrichment (6-mer frequency, TF over GST control)"},
      {"measurement": "binding signal", "setting": "[7]", "value": "1.39 fold enrichment (6-mer frequency, TF over GST control)"},
      {"measurement": "binding signal", "setting": "[8]", "value": "1.49 fold enrichment (6-mer frequency, TF over GST control)"},
      {"measurement": "binding signal", "setting": "[9]", "value": "1.32 fold enrichment (6-mer frequency, TF over GST control)"}
    ]}
  ]
}
